# Data as given in PubChem BioAssay AID2669 (National Center for Advancing Translational Sciences (NCATS), 2010).
# Several values for one entry are separate records, joined by “and”; a condition that tells them apart may be missing. Equal values may be shown once. Records with an inconclusive call do not appear. Activity calls are given as the source filed them. Calls follow the shape of the dose curve; as a rule, active = well fitted inhibition curve with a large enough effect; inconclusive = small, poorly fitted or top-dose-only effect, or effect the other way; inactive = flat fitted curve, though single readings scatter.
# Experiment: qHTS Assay Multiplex Screening to Identify Dual Action Probes in a Cell Model of Huntington: Cytoprotection (Protease relase)
# Conditions: PC12 HttQ103 cells, Cytotox-Glo protease release, 40 h; series mostly up to 46.1 µM
# Description: NIH Chemical Genomics Center [NCGC]
# NIH Molecular Libraries Probe Production centers Network [MLPCN]
# Assay Submitter (PI): Wei Zheng
# Huntington's disease is a neurodegenerative disorder caused by a trinucleotide repeat expansion in Exon 1 of the Huntingtin gene. The CAG trinucleotide encodes glutamine and polyglutamine expansions cause cell death in selective areas of the brain. Huntington polyglutamine repeats have the tendency to form aggregates which are observable in later stages of the disease. The exact nature of the aggregates, whether toxic, protective, or insignificant, is unclear.
# A stable PC12 cell line containing a gene fusion of Exon 1 of the Huntingtin gene linked to GFP under the control of the inducible ecdysone promoter were used as the cell-based model of Huntington Disease for high throughput screening. Exon 1 of the Huntingtin gene contained an expansion of 103 polyglutamines (Q103) which, when expressed, caused cell death and distinct, bright GFP aggregates. The amount of cell death and the size and intensity of GFP aggregates increased over time and induction level. In the primary screen, cell death were quantified with a measurement of ATP content in the cells. A maximal 40-50% of cell death was observed when the Huntington gene was induced in this cell line.
# We optimized this assay in a homogeneous 1536 well format. A quantitative high throughput screen (qHTS) was conducted on the PC12 cells which were induced to express the toxic fusion construct. Small molecules which prevented cell death were considered hits, and were further studied. The present assay is an alternate assay for cytoprotection using Promega's Cytotox-Glo reagent.
# PC12 cells stably containing a construct with an ecdysone inducible promoter expressing GFP fused to the exon 1 of HTTQ103 (Huntington protein which containing a 103 ployglutamine expansion) were used.
# NCGC Assay Protocol Summary:
# Sequence, Parameter, Description
# 1, Reagent, 5 uL 1500 cells/well 1536 TC treated White clear bottom plate
# 2, Compound, 23 nL Tebufenozide inducer (100 nM final) to all columns
# 3, Compound, 23 nL 40 uM to 0.5 nM Libraries
# 5, Reagent, 2 ul Promega's Cytotox-Glo assay reagent
# 6, Detector, 4 sec integration with a Viewlux Luminescent
# Media consisted of phenol red free DMEM + 5% equine serum (Hyclone # SH30072.03 ), 5% supplemented Bovine Calf Serum (Hyclone # SH30074.03 ), 1x pen/strep, no G418
row,SMILES,Potency
1,CCC(=O)O[C@]1(C(=O)CCl)[C@@H](C)C[C@H]2[C@@H]3CCC4=CC(=O)C=C[C@]4(C)[C@@]3(F)[C@@H](O)C[C@@]21C,inactive
2,N#CCSc1nc2ccc(N3CCCCC3)cc2c(=O)n1Cc1ccccc1,22.4 µM (active)
3,Cn1nnnc1Sc1ncnc2scc(-c3cccc(Cl)c3)c12,11.2 µM (active)
4,CN1C(=O)CC(Sc2ncccc2C(=O)O)C1=O (stereo not given),inactive
5,C=CCC(=O)OCCCCCCOc1ccc(C(=O)O)cc1,1.41 µM (active)
6,Cn1nnnc1Sc1ncnc2scc(-c3ccccc3Cl)c12,15.8 µM (active)
7,O=C1Cc2c([nH]c3ccc(Br)cc23)-c2ccccc2N1,2.24 µM (active) and 3.55 µM (active)
8,CC(=O)c1cccc(-c2csc3ncnc(Sc4nnnn4C)c23)c1,7.08 µM (active)
9,N#Cc1c(C(F)(F)F)cc(-c2ccc(Cl)cc2)[nH]c1=O,4.47 µM (active)
10,O=C(O)c1cccc(COc2ccc(CO)cc2Cl)c1,0.501 µM (active)
11,Cn1nnnc1Sc1ncnc2scc(I)c12,11.2 µM (active)
12,COc1c(F)c(F)c(C(=O)Nc2ccc3oc(-c4ccncc4)nc3c2)c(F)c1F,inactive
13,Cc1noc(C)c1COC(=O)Cc1ccc(Cl)cc1,inactive
14,COC(=O)c1ccc(NC(=O)CN2C(=O)CSC2=O)cc1,inactive
15,Fc1cccc(Cl)c1Cn1nnc2c(-n3ccnc3)ncnc21,inactive
16,COc1cccc(C(=O)Nc2ccc(F)c(F)c2F)c1,7.08 µM (active)
17,COC(=O)CNC(=O)C1CCN(C(=O)OCc2ccccc2)CC1,1.41 µM (active)
18,Cn1nnnc1Sc1ncnc2scc(-c3ccc4c(=O)ccoc4c3)c12,7.94 µM (active)
19,C=CS(=O)(=O)c1ccc(Oc2ccc(S(=O)(=O)C=C)cc2)cc1,10 µM (active)
20,NC(=O)C1CCN(CCC(=O)Nc2ccc(Br)cc2)CC1,inactive

row,SMILES,Potency
1,N#CCCn1c(Cl)nc2ccccc21,inactive
2,COc1ccccc1-c1nnc(Sc2nc([N+](=O)[O-])nn2C)o1,12.6 µM (active)
3,Cn1nnnc1Sc1ncnc2scc(-c3ccccc3Br)c12,14.1 µM (active)
4,Cn1nnnc1Sc1ncnc2scc(Br)c12,7.94 µM (active)
5,O=C(O)/C=C/C(O)c1ccc(Cl)cc1 (stereo not given),inactive
6,COc1ccc2cc3cc(C(=O)N4CCN(c5ccccc5)CC4)oc3nc2c1,2.24 µM (active)
7,COc1cc(NC(=O)COC(=O)[C@@H]2CCCN2S(=O)(=O)c2ccc(Cl)cc2)cc(OC)c1OC,inactive
8,COc1ccc(NC(=O)c2sc(SC)nc2N)cc1,4.47 µM (active)
9,O=C(Nc1ccc(Cl)cc1C(F)(F)F)C(Sc1cccc[n+]1[O-])c1ccccc1 (stereo not given),inactive
10,Cc1cc(C)n(S(=O)(=O)/C=C/c2ccccc2)n1,inactive
11,Cc1csc(N/N=C/c2ccc(O)c([N+](=O)[O-])c2)n1,1.78 µM (active)
12,Cn1nnnc1Sc1ncnc2scc(-c3ccc4ccccc4c3)c12,10 µM (active)
13,Cc1cc(C)nc(Sc2nc(C)nc3c2oc2ccccc23)n1,inactive
14,Cc1nnc(C)n1/N=C/c1cc(Br)cc(Br)c1O,inactive
15,Cn1nnnc1Sc1ncnc2scc(-c3ccc(-c4ccccc4)cc3)c12,10 µM (active)
16,CC(C(=O)O)c1ccc(N2Cc3ccccc3C2=O)cc1 (stereo not given),2.24 µM (active)
17,Cn1nnnc1Sc1ncnc2scc(-c3ccccc3)c12,2.82 µM (active) and 7.94 µM (active)
18,Cn1nnnc1Sc1ncnc2scc(-c3ccccc3C(F)(F)F)c12,20 µM (active)
19,Cn1nnnc1Sc1ncnc2scc(-c3ccccc3C#N)c12,15.8 µM (active)
20,COc1ccc2cc3cc(C(=O)NCc4ccco4)oc3nc2c1,1 µM (active)
